# Assay results taken from PubChem BioAssay (EPA / NIEHS).
# Results filed as inconclusive are left out. Active and inactive are the calls of the source. How the source made its calls: active means hit-call score of the fitted dose curve at least 0.9, where 1 is the maximum; inconclusive means response in the unintended direction; inactive means score below 0.9.
# Read-out: Cytochrome P450 3A4 (Homo sapiens) (UniProt P08684)
# Experiment: CLD_CYP3A4_48hr: CellzDirect (CLD) Gene Expression Assay for xenobiotic metabolism (CYP3A4) at 48 hours (AID 2283698)
# Description: CLD_48hr is a cell-based, multiplexed-readout assay that uses hepatocyte, a human liver primary cell, with measurements taken at 48 hours after chemical dosing in a 96-well plate.CLD_CYP3A4_48hr is one of 16 assay component(s) measured or calculated from the CLD_48hr assay. It is designed to make measurements of mRNA induction, a form of inducible reporter, as detected with chemiluminescence signals by Quantitative Nuclease Protection Assay (qNPA) technology.Data from the assay component CLD_CYP3A4_48hr was analyzed at the endpoint, CLD_CYP3A4_48hr, in the positive analysis fitting direction relative to DMSO as the negative control and baseline of activity. Using a type of inducible reporter, gain-of-signal activity can be used to understand changes in the reporter gene as they relate to the gene CYP3A4. Furthermore, this assay endpoint can be referred to as a primary readout. To generalize the intended target to other relatable targets, this assay endpoint is annotated to the cyp intended target family, where subfamily is xenobiotic metabolism.
# Human hepatocyte cultures were treated daily for two consecutive days with fresh dosing solutions containing appropriate concentrations of the 320 ToxCast chemicals (chemical identities were blinded to CellzDirect and other ToxCast collaborators), vehicle control (0.2% DMSO), and positive control inducers as summarized in Table 1. Due to the large number of treatment groups and chemicals examined, the ToxCast chemicals were divided into two groups (spanning two independent cultures of hepatocytes from separate donor preparations (Hu778: ToxCast plates 1 and 2; Hu776: ToxCast plates 3 and 4). Each preparation of human hepatocyte cultures was treated with respective vehicle control, medium only control, set of six positive controls/reference chemicals for the five hepatic receptor pathways, and a subset of eight of the ToxCast chemicals (indoxacarb, pyrithiobac-sodium, norflurazon, cyhalofop-butyl, methomyl, thiram, acetochlor, and propiconazole). These replicate data, coupled with internal replicates designed within the blinded ToxCast chemical library, provided additional data to evaluate interindividual differences between hepatocyte preparations and their potential impact on chemical profiles.Cell morphology and integrity were evaluated using phase-contrast microscopy as an indicator of hepatocyte cell health (Tyson & Green, 1987). Cultures for each treatment group (i.e., media, vehicle [0.2% DMSO], positive control inducers [multiple concentrations], and the ToxCast chemicals [multiple concentrations]) were observed and cell morphology was assessed relative to vehicle control cultures at each harvest time point (0, 6, 24, or 48 h). […] Images were evaluated at the conclusion of the study to assess changes in cell integrity and account for the effects of chemical exposure on uncharacteristic changes in concentration-dependent gene expression profiles. The results from these determinations of apparent cytotoxicity were annotated (yes/no) alongside the corresponding qNPA data for reference.At the conclusion of each treatment period, hepatocyte cultures (96-well) were washed with 1 volume of HBSS, lysed by addition of 25 ul ArrayPlate lysis buffer (HTG, Tucson, AZ), and 70 ul/well of Denaturation Oil, denatured by incubation at 95C for 10 min, and frozen at approximately -70C until analysis by nuclease protection assay (qNPA) (Roberts et al., 2007). For qNPA analysis, cell lysates were thawed at 50C for approximately 30 min, qNPA probes were added, and samples were incubated at 95C for 10 min to begin the detection process by denaturing the target RNA, dissociating the duplexes and secondary structure hybridization. At the conclusion of the hybridization period, S1 nuclease reagent was added to each sample to digest all nonprotected nucleotides at 50C for 60-90 min. […]
# Sequence of Cytochrome P450 3A4 (Homo sapiens) (P08684 whole entry, looked up): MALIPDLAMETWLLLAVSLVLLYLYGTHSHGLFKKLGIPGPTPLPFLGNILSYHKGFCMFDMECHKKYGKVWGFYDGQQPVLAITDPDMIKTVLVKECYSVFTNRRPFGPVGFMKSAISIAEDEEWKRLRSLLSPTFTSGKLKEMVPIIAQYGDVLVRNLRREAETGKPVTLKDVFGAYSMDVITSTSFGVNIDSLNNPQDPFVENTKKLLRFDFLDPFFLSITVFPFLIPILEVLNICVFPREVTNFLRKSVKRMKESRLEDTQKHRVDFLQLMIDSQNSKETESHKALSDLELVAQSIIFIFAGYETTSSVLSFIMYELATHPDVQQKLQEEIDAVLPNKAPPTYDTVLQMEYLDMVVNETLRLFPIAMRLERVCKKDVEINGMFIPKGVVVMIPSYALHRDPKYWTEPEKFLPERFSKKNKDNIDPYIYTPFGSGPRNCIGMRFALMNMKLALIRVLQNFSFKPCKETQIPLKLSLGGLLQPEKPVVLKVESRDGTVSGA
SMILES,AC50,outcome
CNc1cnn(-c2cccc(C(F)(F)F)c2)c(=O)c1Cl,13.6 µM (active),
COP(=O)(OC)OC(Br)C(Cl)(Cl)Br (stereo not given),,inactive
FC(F)C(F)(F)OCC(Cn1cncn1)c1ccc(Cl)cc1Cl (stereo not given),1.89 µM (active),
CCOC(=O)COc1cc(-c2nn(C)c(OC(F)F)c2Cl)c(F)cc1Cl,4.37 µM (active),
C#CCC1=C(C)C(OC(=O)C2C(C=C(C)C)C2(C)C)CC1=O (stereo not given),14.1 µM (active),
CC(=NC#N)N(C)Cc1ccc(Cl)nc1,,inactive
CCOP(=S)(OCC)SCCSCC,20 µM (active),
CCOP(=O)(OCC)Oc1cc(C)nc(C(C)C)n1,20 µM (active),
CCOC(=O)CC(SP(=O)(OC)OC)C(=O)OCC (stereo not given),20 µM (active),
CCOP(=S)(OCC)OC(Cl)C(Cl)(Cl)Cl (stereo not given),9.51 µM (active),
COc1ccc(C(=CC(=O)N2CCOCC2)c2ccc(Cl)cc2)cc1OC,1.9 µM (active),
CC(C1CC1)C(O)(Cn1cncn1)c1ccc(Cl)cc1 (stereo not given),20 µM (active),
Cc1cc(C2CC2)nc(Nc2ccccc2)n1,,inactive
CCCCSP(=O)(SCCCC)SCCCC,20 µM (active),
CCCSP(=O)(OCC)Oc1ccc(Br)cc1Cl (stereo not given),7.57 µM (active),
CCCOc1nn(C(=O)NS(=O)(=O)c2ccccc2C(=O)OC)c(=O)n1C,36.4 µM (active),
O=[N+]([O-])c1cc(C(F)(F)F)c(Cl)c([N+](=O)[O-])c1Nc1ncc(C(F)(F)F)cc1Cl,,inactive
CCCCOC(=O)c1ccccc1C(=O)O,,inactive
CSc1nc(NC(C)C)nc(NC(C)C)n1,3.24 µM (active),
CCc1cccc(C)c1N(C(=O)CCl)C(C)COC (stereo not given),3.97 µM (active),

SMILES,AC50,outcome
CC(C)=CC1C(C(=O)OCN2C(=O)C3=C(CCCC3)C2=O)C1(C)C (stereo not given),0.152 µM (active),
CC(COc1ccc(Oc2ccccc2)cc1)Oc1ccccn1 (stereo not given),3.97 µM (active),
CCc1cccc(CC)c1N(COC)C(=O)CCl,,inactive
CC1=NNC(=O)N(/N=C/c2cccnc2)C1,,inactive
COc1cc(OC)nc(Sc2cccc(Cl)c2C(=O)O)n1,35.2 µM (active),
CNC(=O)ON=C(C)SC,,inactive
C[Si](Cn1cncn1)(c1ccc(F)cc1)c1ccc(F)cc1,0.536 µM (active),
CCOP(=S)(Oc1cnc(C(C)(C)C)nc1)OC(C)C (stereo not given),0.383 µM (active),
CN(C)[C@@H]1C(=O)C(C(N)=O)=C(O)[C@@]2(O)C(=O)C3=C(O)c4c(O)cccc4[C@@](C)(O)[C@H]3[C@H](O)[C@@H]12,,inactive
CCOP(=S)(OCC)Oc1ccc([N+](=O)[O-])cc1,2.92 µM (active),
Nc1c(Cl)cc([N+](=O)[O-])cc1Cl,,inactive
N#CSCSC#N,,inactive
CCOP(=O)(SC(C)CC)N1CCSC1=O (stereo not given),5.18 µM (active),
CCNc1nc(Cl)nc(NC(C)(C)C#N)n1,20 µM (active),
Cc1nn(-c2cc(NS(C)(=O)=O)c(Cl)cc2Cl)c(=O)n1C(F)F,2.46 µM (active),
CCCCN(CC)c1c([N+](=O)[O-])cc(C(F)(F)F)cc1[N+](=O)[O-],6.48 µM (active),
CC(C)N(C(=O)SCC(Cl)=C(Cl)Cl)C(C)C,3.07 µM (active),
CN(C)NC(=O)CCC(=O)O,,inactive
CCc1cnc(C2=NC(C)(C(C)C)C(=O)N2)c(C(=O)O)c1 (stereo not given),,inactive
C#CC(C)(C)NC(=O)c1cc(Cl)cc(Cl)c1,,inactive
